What all share (assay): DAPPL (digital affinity profiling via proximity ligation, sequencing); 10 mM Tris-HCl pH 7.5, 50 mM NaCl, 1 mM DTT, 4% glycerol, room temperature, 30 min; GST-TFs on glutathione beads, 16-mer random dsDNA library, 0.1% formaldehyde crosslink after washing; high values mean tight binding
Assay [1] deals with T1, FEV (Homo sapiens, UniProt Q99581 1-238).
T1 sequence: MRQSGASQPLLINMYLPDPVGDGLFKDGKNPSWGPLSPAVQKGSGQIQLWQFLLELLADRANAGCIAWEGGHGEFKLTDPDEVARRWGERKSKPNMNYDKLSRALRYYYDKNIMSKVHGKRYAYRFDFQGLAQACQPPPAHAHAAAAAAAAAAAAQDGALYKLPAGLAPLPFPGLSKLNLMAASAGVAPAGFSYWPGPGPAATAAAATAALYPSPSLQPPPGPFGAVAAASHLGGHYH
The following applies: protein: recombinant; tags: N-terminal GST; dsDNA, one strand shown. In outline: (§1)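 Binding signal is given per hexamer as its read frequency for a factor divided by its frequency in the tag-only sample. GST-fused human transcription factors were expressed in yeast, captured on glutathione beads, barcoded with DNA and pooled with that sample, then incubated with 200 nmole of a 16-mer random double-stranded DNA library in Tris/NaCl/DTT/glycerol buffer for 30 min at room temperature. The pools were then washed, crosslinked, proximity-ligated, amplified by PCR and sequenced on an Illumina NextSeq500.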

The target in assay [2] is ETV5 (Homo sapiens, UniProt P41161 1-510). Particulars: protein: recombinant; tags: N-terminal GST; dsDNA, one strand shown. In outline:
as §1

The target in assay [3] is HSF1 (Homo sapiens, UniProt Q00613 1-529). Particulars: protein: recombinant; tags: N-terminal GST; chain copies: 3; dsDNA, one strand shown. In outline: as §1
HSF1, sequence (Q00613 whole entry): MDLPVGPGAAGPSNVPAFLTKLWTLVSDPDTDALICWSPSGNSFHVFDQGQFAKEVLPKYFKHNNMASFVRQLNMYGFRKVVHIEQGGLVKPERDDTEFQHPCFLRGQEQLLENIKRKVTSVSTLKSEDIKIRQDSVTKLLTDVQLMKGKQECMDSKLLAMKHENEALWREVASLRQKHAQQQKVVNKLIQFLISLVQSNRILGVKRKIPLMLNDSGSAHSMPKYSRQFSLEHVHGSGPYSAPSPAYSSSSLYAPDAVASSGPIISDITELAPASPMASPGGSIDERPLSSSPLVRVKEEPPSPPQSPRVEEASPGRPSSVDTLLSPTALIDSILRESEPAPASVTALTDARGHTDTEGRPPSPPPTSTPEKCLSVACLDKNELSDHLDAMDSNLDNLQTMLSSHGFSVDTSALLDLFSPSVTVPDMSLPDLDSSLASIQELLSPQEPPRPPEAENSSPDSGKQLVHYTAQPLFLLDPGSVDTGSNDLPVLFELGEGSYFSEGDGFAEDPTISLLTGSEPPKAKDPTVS
Assay [4] deals with T2, SPIC (Homo sapiens, UniProt Q8N5J4 1-248).
T2 sequence: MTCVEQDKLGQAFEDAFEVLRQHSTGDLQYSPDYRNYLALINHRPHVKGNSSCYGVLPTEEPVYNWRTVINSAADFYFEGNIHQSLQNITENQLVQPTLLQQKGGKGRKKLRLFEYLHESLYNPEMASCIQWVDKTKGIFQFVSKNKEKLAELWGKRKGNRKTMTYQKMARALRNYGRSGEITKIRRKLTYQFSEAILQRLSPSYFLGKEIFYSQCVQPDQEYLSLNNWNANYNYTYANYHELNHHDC
Particulars: protein: recombinant; tags: N-terminal GST; dsDNA, one strand shown. In short, it runs like this:
as §1

Assay [5] addresses ELF4 (Homo sapiens, UniProt Q99607 1-663). The following applies: protein: recombinant; tags: N-terminal GST; dsDNA, one strand shown. In outline:
as §1

The target of assay [6] is T3, ELK4 (Homo sapiens, UniProt P28324-2 1-405).
T3 sequence: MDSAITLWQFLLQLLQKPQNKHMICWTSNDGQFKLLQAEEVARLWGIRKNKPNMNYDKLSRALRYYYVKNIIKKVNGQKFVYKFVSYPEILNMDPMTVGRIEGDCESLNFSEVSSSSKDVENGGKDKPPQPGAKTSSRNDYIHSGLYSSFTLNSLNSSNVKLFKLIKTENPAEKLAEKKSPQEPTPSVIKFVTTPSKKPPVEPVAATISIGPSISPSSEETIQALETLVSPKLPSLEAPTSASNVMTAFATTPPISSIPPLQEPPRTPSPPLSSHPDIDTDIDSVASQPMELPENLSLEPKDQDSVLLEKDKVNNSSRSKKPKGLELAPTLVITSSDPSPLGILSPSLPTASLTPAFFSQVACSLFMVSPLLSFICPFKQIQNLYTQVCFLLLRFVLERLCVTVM
Particulars: protein: recombinant; tags: N-terminal GST; dsDNA, one strand shown. In outline:
as §1

Assay [7] deals with T4, ETV2 (Homo sapiens, UniProt O00321 1-342).
T4 sequence: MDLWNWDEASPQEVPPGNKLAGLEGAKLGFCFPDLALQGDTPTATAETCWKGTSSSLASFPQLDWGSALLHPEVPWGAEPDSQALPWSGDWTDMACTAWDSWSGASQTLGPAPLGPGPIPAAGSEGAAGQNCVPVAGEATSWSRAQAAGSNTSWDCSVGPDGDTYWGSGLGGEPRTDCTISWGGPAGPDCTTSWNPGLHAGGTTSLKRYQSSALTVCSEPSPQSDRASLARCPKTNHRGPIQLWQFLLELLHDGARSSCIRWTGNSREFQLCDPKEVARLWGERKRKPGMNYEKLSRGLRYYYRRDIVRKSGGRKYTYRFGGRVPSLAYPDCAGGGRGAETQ
The following applies: protein: recombinant; tags: N-terminal GST; dsDNA, one strand shown. In short, it runs like this:
as §1

Assay [8] deals with T5, ELF3 (Homo sapiens, UniProt P78545 1-371).
T5 sequence: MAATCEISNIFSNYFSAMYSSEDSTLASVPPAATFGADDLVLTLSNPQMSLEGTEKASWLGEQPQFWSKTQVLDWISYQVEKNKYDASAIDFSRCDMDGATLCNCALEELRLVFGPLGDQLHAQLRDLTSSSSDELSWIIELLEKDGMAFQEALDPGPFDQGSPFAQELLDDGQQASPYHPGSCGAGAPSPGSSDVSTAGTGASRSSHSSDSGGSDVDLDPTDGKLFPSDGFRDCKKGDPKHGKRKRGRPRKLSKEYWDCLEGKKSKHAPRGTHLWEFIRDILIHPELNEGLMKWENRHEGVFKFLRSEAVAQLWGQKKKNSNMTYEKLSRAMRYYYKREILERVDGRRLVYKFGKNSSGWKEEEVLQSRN
Particulars: protein: recombinant; tags: N-terminal GST; dsDNA, one strand shown. In short, it runs like this: as §1

Assay [9] has as its target CRX (Homo sapiens, UniProt O43186 1-299). The following applies: protein: recombinant; tags: N-terminal GST; dsDNA, one strand shown. In outline: as §1
Assay [10] has as its target ETV1 (Homo sapiens, UniProt P50549 1-477). Particulars: protein: recombinant; tags: N-terminal GST; dsDNA, one strand shown. In short, it runs like this: as §1
For assay [11], the target named is T6, ERF (Homo sapiens, UniProt P50548 1-548).
T6 sequence: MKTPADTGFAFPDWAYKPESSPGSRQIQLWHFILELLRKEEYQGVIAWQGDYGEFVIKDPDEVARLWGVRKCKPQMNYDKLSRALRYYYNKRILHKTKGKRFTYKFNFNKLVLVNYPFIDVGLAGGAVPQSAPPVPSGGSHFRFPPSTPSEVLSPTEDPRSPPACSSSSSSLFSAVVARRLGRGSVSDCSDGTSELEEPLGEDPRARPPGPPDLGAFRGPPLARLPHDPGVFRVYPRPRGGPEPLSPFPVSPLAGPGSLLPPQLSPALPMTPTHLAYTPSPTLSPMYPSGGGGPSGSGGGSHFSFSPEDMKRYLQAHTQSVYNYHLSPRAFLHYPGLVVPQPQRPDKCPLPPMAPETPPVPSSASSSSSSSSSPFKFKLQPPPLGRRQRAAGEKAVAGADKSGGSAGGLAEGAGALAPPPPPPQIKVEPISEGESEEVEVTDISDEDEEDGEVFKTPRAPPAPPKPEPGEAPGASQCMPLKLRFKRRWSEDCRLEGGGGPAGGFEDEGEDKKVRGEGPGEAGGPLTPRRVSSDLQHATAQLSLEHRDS
The following applies: protein: recombinant; tags: N-terminal GST; dsDNA, one strand shown. In short, it runs like this:
as §1

Assay [12] concerns the target T7, ETV3L (Homo sapiens, UniProt Q6ZN32 1-361).
T7 sequence: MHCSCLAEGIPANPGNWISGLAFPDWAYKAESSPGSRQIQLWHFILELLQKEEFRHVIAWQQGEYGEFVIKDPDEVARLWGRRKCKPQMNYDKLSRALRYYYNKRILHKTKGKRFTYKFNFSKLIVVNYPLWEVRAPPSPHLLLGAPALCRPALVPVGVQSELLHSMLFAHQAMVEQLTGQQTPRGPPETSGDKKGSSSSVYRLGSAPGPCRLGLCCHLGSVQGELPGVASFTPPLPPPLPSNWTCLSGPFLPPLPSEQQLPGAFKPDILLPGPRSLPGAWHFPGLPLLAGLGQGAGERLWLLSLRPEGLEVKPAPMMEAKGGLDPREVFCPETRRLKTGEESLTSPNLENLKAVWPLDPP
The following applies: protein: recombinant; tags: N-terminal GST; dsDNA, one strand shown. In outline: as §1

For assay [13], the target named is T8, ETS2 (Homo sapiens, UniProt P15036 1-469).
T8 sequence: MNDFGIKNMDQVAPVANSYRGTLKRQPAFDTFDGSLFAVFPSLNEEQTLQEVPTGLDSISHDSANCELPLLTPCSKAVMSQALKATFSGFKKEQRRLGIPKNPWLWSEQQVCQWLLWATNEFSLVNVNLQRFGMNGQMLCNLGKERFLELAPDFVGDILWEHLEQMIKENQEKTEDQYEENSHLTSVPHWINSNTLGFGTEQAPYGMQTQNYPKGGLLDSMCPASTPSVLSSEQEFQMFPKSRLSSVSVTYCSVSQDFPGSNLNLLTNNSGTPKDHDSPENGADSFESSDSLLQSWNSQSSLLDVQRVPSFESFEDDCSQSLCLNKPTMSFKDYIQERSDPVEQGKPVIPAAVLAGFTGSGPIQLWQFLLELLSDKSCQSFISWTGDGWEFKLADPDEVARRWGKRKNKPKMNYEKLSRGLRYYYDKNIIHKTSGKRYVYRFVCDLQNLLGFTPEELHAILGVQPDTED
The following applies: protein: recombinant; tags: N-terminal GST; dsDNA, one strand shown. In outline: as §1

The target of assay [14] is T9, SPDEF (Homo sapiens, UniProt O95238 1-335).
T9 sequence: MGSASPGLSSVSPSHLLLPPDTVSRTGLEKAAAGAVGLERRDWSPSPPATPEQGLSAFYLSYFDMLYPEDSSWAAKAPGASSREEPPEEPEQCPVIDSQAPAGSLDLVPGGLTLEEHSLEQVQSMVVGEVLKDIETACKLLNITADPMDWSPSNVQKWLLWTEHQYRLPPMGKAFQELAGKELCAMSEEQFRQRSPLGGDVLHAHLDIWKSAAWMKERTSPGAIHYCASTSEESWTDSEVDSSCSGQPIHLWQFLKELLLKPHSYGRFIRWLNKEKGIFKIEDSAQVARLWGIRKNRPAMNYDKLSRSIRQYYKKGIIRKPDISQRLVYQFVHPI
The following applies: protein: recombinant; tags: N-terminal GST; dsDNA, one strand shown. In outline:
as §1

For assay [15], the target named is T10, ETV7 (Homo sapiens, UniProt Q9Y603 1-341).
T10 sequence: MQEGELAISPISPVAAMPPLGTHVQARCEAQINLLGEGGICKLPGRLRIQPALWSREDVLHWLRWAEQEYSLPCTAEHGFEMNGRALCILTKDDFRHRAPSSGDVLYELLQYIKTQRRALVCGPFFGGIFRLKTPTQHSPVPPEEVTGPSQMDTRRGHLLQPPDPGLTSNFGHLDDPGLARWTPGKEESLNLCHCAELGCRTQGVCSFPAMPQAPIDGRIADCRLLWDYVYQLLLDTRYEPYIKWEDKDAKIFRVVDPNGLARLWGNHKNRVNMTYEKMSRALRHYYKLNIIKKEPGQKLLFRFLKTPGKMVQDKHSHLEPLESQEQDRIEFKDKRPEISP
The following applies: protein: recombinant; tags: N-terminal GST; dsDNA, one strand shown. In short, it runs like this: as §1

Assay [16] deals with T11, ELF5 (Homo sapiens, UniProt Q9UKW6-2 1-255).
T11 sequence: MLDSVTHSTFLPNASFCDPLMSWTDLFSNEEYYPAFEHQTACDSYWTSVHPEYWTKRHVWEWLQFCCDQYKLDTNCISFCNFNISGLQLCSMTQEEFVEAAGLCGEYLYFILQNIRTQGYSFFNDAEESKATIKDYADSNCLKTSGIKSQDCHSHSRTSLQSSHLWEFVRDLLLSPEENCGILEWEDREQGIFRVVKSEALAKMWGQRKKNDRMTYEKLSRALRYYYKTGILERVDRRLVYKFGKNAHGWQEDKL
The following applies: protein: recombinant; tags: N-terminal GST; dsDNA, one strand shown. In short, it runs like this:
as §1

The target of assay [17] is T12, ETV3 (Homo sapiens, UniProt P41162-2 1-143).
T12 sequence: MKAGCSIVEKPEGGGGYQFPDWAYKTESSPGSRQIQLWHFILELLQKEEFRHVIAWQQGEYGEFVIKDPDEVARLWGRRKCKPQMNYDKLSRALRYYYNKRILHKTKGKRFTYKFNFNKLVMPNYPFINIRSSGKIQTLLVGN
The following applies: protein: recombinant; tags: N-terminal GST; dsDNA, one strand shown. In short, it runs like this:
as §1

The target in assay [18] is ETV6 (Homo sapiens, UniProt P41212 1-452). Particulars: protein: recombinant; tags: N-terminal GST; dsDNA, one strand shown. In short, it runs like this:
as §1

ETV1, sequence (P50549 whole entry): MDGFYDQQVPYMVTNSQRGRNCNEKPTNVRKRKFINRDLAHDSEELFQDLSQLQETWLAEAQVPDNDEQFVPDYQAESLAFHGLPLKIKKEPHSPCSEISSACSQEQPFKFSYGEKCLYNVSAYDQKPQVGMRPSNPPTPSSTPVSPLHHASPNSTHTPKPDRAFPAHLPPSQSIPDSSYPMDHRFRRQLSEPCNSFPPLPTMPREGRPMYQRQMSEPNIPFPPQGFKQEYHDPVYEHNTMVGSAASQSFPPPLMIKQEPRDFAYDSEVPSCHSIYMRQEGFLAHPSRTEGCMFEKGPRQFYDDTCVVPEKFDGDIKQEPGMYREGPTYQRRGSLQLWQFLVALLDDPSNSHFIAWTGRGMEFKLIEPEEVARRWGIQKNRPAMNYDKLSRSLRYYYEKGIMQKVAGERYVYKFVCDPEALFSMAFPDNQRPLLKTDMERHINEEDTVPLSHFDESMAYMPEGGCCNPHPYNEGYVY
ETV5, sequence (P41161 whole entry): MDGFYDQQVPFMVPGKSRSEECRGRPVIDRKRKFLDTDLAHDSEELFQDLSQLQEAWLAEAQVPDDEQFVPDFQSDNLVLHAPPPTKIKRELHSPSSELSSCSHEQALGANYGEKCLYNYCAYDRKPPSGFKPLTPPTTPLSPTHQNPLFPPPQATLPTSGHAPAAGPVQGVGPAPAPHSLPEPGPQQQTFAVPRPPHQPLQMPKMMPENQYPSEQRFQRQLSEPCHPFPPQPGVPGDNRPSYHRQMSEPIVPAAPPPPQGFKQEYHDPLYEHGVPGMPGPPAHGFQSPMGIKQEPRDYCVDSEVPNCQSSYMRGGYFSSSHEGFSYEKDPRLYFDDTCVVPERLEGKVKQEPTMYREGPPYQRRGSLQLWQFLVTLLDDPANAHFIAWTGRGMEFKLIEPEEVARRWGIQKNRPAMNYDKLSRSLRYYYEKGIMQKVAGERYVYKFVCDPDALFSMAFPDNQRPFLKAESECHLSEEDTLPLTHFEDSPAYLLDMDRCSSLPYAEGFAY
ELF4, sequence (Q99607 whole entry): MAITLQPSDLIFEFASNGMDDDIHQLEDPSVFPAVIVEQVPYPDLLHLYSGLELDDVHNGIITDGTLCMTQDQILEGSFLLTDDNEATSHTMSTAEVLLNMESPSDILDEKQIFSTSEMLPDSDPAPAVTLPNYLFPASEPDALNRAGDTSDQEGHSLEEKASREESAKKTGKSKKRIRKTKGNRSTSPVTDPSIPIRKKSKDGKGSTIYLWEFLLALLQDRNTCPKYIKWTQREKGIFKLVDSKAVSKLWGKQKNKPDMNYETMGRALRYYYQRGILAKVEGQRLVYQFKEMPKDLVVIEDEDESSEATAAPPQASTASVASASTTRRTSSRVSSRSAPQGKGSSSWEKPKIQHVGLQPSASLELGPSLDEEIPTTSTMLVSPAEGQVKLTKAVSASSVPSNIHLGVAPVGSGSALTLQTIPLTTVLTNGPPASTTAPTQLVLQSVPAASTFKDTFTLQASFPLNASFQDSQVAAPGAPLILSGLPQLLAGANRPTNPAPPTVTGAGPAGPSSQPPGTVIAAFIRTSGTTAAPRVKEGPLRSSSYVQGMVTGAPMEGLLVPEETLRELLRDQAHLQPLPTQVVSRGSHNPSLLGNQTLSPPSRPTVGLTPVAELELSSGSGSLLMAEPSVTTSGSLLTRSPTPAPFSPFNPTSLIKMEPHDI
CRX, sequence (O43186 whole entry): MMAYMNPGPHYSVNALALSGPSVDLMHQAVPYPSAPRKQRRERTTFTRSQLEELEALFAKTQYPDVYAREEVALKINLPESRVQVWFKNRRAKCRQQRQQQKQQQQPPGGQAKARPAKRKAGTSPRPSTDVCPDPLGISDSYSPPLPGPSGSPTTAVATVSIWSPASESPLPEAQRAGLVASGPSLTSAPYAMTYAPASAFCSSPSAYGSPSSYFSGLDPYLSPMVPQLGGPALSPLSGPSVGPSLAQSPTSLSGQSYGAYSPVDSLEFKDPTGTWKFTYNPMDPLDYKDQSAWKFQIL
ETV6, sequence (P41212 whole entry): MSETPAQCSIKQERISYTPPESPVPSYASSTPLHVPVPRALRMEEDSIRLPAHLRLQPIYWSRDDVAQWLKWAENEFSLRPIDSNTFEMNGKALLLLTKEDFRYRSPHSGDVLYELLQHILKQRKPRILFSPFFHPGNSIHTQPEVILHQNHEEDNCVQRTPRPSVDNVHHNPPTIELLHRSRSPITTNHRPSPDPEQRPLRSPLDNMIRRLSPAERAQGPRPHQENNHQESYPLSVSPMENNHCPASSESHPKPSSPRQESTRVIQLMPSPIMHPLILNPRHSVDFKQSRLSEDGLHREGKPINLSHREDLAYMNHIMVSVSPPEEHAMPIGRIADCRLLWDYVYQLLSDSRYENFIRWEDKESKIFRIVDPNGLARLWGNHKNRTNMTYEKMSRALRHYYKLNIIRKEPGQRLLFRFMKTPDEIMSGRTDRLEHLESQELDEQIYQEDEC

With GATTTT, the binding signal in [1] was 1.09 fold enrichment (6-mer frequency, TF over GST control); in [2], 1.1 fold enrichment (6-mer frequency, TF over GST control); in assay [3] it was 1.45 fold enrichment (6-mer frequency, TF over GST control); in [4], 1.14 fold enrichment (6-mer frequency, TF over GST control); in assay [5] it was 1.15 fold enrichment (6-mer frequency, TF over GST control); in [6] it was 1.24 fold enrichment (6-mer frequency, TF over GST control). Moreover, the binding signal in assay [7] was 1.12 fold enrichment (6-mer frequency, TF over GST control); in assay [8] it was 1.14 fold enrichment (6-mer frequency, TF over GST control); in [9], 1.72 fold enrichment (6-mer frequency, TF over GST control); in assay [10] it was 1.17 fold enrichment (6-mer frequency, TF over GST control); in assay [11] it was 1.16 fold enrichment (6-mer frequency, TF over GST control); in [12], 1.24 fold enrichment (6-mer frequency, TF over GST control). For the same sequence, the binding signal in assay [13] is 1.17 fold enrichment (6-mer frequency, TF over GST control); in assay [14], 1.14 fold enrichment (6-mer frequency, TF over GST control); in [15] it was 1.13 fold enrichment (6-mer frequency, TF over GST control); in [16], 1.13 fold enrichment (6-mer frequency, TF over GST control); in assay [17], 1.08 fold enrichment (6-mer frequency, TF over GST control); in assay [18], 1.11 fold enrichment (6-mer frequency, TF over GST control).

Values taken from publication PMC7862700, “An all-to-all approach to the identification of sequence-specific readers for epigenetic DNA modifications on cytosine”.
